From PubChem BioAssay (NCATS)
Results filed as inconclusive are left out. Entries that show only a call come without a potency. Unmarked numbers belong to inactive results. The source made the active and inactive calls. Calls come from the whole dose curve; as a rule, active = well fitted curve in the direction sought with a large enough effect; inconclusive = small, poorly fitted or top-dose-only effect, or another doubt; inactive = no such curve, though single readings can be large; an effect the other way counts as inactive or inconclusive. Square brackets hold non-standard residues; d marks the D form. Peptide text beside a SMILES is read from it. ξ: configuration not given here. ξPhe(βξ-Me) = CC(c1ccccc1)C(N)C(=O)O; GABA = NCCCC(=O)O

The compounds below were run against Cellular tumor antigen p53 (Homo sapiens) (UniProt P04637) (assay: Primary qHTS for small molecule compounds that upregulate eGFP-tagged delta133p53alpha (in N-terminal) cells. (AID 2060322; note: nearly all actives have a fitted effect of over 75% in size; note: potency is the fitted concentration of half-maximal effect;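 for activation: cells pre-induced with doxycycline then dosed without doxycycline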)). Conditions: NCI-H358 eGFP-delta133p53alpha fluorescence, 24 h; activation: hits give high values.
Sequence of Cellular tumor antigen p53 (Homo sapiens) (P04637 whole entry, looked up): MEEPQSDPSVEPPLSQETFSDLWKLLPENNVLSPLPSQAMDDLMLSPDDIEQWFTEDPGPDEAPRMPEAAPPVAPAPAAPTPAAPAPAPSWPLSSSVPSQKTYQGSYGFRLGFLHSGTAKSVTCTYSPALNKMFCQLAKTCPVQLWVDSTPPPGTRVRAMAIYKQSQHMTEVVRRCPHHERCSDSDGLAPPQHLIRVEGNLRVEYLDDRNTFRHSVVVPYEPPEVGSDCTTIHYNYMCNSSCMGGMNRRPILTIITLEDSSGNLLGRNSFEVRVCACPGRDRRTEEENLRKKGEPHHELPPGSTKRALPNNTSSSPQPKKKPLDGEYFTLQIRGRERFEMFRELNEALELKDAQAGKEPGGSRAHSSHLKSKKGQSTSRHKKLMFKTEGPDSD
Method in brief: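 NCI-H358 cells pre-induced 24 h with 10 ng/ml doxycycline for eGFP-delta133p53alpha, plated dox-free and exposed 24 h at 37C to titrated compounds. Fixed, Hoechst-stained; gated GFP peak intensity by laser scanning cytometry, normalized to DMSO (0%) and 57.5 uM 5-azacytidine (100%).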
`CC1CC(C(O)C(C)(C)O)OC2CC3(C)C4(C)CCC5C(C)(C)C(=O)CCC5(C)C4CCC3(O)C12O` (stereo not given) showed an activation of -11.5%. In the case of `O=C1NC2CCCCN2C12CCN(CCCN1c3ccccc3CCc3ccc(Cl)cc31)CC2` (stereo not given), the Potency is reported as 13.5 µM (active). With `C[C@@H]1O[C@@H](O[C@@H]2[C@@H](O[C@@H]3O[C@@H](C)[C@H](O[C@@H]4OC[C@H](O)[C@H](O[C@@H]5OC[C@@H](O)[C@H](O)[C@H]5O)[C@H]4O)[C@@H](O[C@@H]4OC[C@](O)(CO)[C@H]4O)[C@H]3O)[C@H](OC(=O)[C@]34CCC(C)(C)C[C@H]3C3=CCC5[C@@]6(C)C[C@H](O)[C@H](O[C@@H]7O[C@H](CO[C@@H]8OC[C@H](O)[C@H](O)[C@H]8O)[C@@H](O)[C@H](O)[C@H]7O)C(C)(C)C6CC[C@@]5(C)[C@]3(C)C[C@H]4O)OC[C@H]2O)[C@H](O)[C@H](O)[C@H]1O` (stereo not given in full) the activation was -8.4%. `COc1ccc2c3c1O[C@H]1C[C@@H](O)C=C[C@@]31CCN(C)C2` gave an activation of 27.7%. Compound `C=C1CCC[C@]2(C)CC[C@@](O)(C(=C)C(=O)O)C[C@@H]12` has an activation of 24.1%. With `Cc1ccccc1N1CCN(S(=O)(=O)C[C@]23CC[C@H](C[C@@H]2NC(=O)[C@@H](N)CCS(C)(=O)=O)C3(C)C)CC1` the activation was 3.67%. For `C=CC1(C)CC(O)C(C(=C)C(=O)OC)C(O)C1C(=C)CO` (stereo not given), the activation was -14.5%. `CCOC(=O)C(CCc1ccccc1)NC(C)C(=O)N1C(=O)N(C)CC1C(=O)O` (stereo not given) gave an activation of -5.25%. `O=C(/C=C/c1ccc(O)cc1)OC[C@H]1O[C@@H](O/C(=C\c2ccccc2)C(=O)O)[C@H](O)[C@@H](O)[C@@H]1O` was tested, and the activation was -2.29%. With `O=C(Nc1ccc(Cl)cc1F)c1ccccc1O` the activation was 8.59%. In the case of `O=C(CCc1ccccc1)N1CCC(O)(Cn2cnc3cc(Cl)ccc3c2=O)CC1`, the activation is reported as -13.7%. With `COc1cc(/C=C/C(=O)OC2CC3CCC2(C)C3(C)C)ccc1O` (stereo not given) the activation was -14.5%. `CC1(C)CCCC2(C)C3=C(C(=O)OC3O)C(O)CC12` (stereo not given) was tested, and the activation was 9.92%. `CC(C)C[C@@H]1NC(=O)[C@@H]2C[C@@]34C[C@@H]5[C@@]6(C)CCCC(C)(C)C6CC[C@@]5(C)N(c5ccccc53)[C@H]4N2C1=O` (stereo not given in full) was tested, and the activation was 3.82%. `C[C@H]1CC[C@H]2[C@@H](C=C[C@@](C)(O)[C@]2(C)C(=O)CCO)C1` showed an activation of -9.16%.

Each compound was assayed against Aldehyde dehydrogenase, mitochondrial (Homo sapiens) (UniProt P05091) (assay: qHTS for Inhibitors of the Aldehyde Dehydrogenase Family (ALDH2) Primary screen (AID 2061308; note: nearly all actives have a fitted effect of over 55% in size)). Conditions: ALDH2 enzyme inhibition qHTS, 1536-well; series mostly up to 56 µM.
With `COc1cc2ncnc(Nc3ccc(F)c(Cl)c3)c2cc1OCCCN1CCOCC1` the Potency was “inactive”. `CC1(CO)CCCC2(C)C1C(OC(=O)c1ccccc1)C=C1C(=O)OCC12O` (stereo not given) was tested, and the Potency was “inactive”. With `CC1[C@@H](O)[C@@H](O)C2[C@]3(C)C(C[C@H]4OC(=O)[C@H](O)[C@]1(O)[C@@]24C)C(C)(O)C[C@H](O)[C@H]3O` (stereo not given in full) the Potency was “inactive”. In the case of `C[C@@H]1CCC2C(C)(C)[C@H](O)CC[C@]2(C)[C@@]12Cc1c(O)cc3c(c1O2)CN([C@@H](CCC(=O)O)C(=O)O)C3=O` (stereo not given in full), the Potency is reported as “inactive”. In the case of `N#Cc1ccc(N2N=C3c4ccc(C(=O)O)cc4CC[C@@H]3[C@@H]2C2CCCC2)cc1Cl`, the Potency is reported as “inactive”. In the case of `Nc1nc(Cl)nc2c1ncn2C1OC(CO)C(O)C1F` (stereo not given), the Potency is reported as “inactive”. For `C[C@H]1CC[C@@H]2N(C1)C[C@@H]1[C@H]([C@@H](O)[C@H](O)[C@]3(O)[C@H]1C[C@@]14OC5(O)[C@@H](C[C@@H](O)[C@@H]31)[C@]4(C)CC[C@@H]5O)[C@]2(C)O`, the Potency was “inactive”. In the case of `CC(C)COc1ccc(CNC(=O)N(Cc2ccc(F)cc2)C2CCN(C)CC2)cc1`, the Potency is reported as “inactive”. For `CC[C@]1(O)CC2CN(CCc3c([nH]c4ccccc34)[C@@](C(=O)OC)(c3cc4c(cc3OC)N(C=O)[C@H]3[C@@](O)(C(=O)OC)[C@H](OC(C)=O)[C@]5(CC)C=CCN6CC[C@]43[C@@H]65)C2)C1` (stereo not given in full), the Potency was “inactive”. `C=C(CCO)C(=O)OCC1OCC(OC(=O)C(=C)CCO[C@@H]2O[C@H](COC(=O)C(=C)CCO[C@@H]3O[C@H](CO)[C@@H](O)[C@H](O)[C@H]3O)[C@@H](O)[C@H](O)[C@H]2O)C(O)C1O` (stereo not given in full) was tested, and the Potency was “inactive”. In the case of `CC1NC(=O)CCCNC(=O)C(Cc2c[nH]c3ccccc23)NC(=O)C(C)NC(=O)C(C(C)C)NC(=O)C(C(C)c2ccccc2)NC(=O)C(C(C)C)NC1=O` (stereo not drawn) (cyclo([GABA]AV[ξPhe(βξ-Me)]VAW); configuration not given here), the Potency is reported as “inactive”. `C/C=C/C=C/C=C/C(=O)N(C)C(C(=O)NC(C)C(=O)N1CCCC1C(N)=O)C(C)C` (stereo not given) was tested, and the Potency was “inactive”. For `O=C(O)/C=C/c1ccc2occc2c1O[C@@H]1O[C@H](CO)[C@@H](O)[C@H](O)[C@H]1O`, the Potency was “inactive”. `C[C@@H]1CC[C@]2(C(=O)O)CC[C@]3(C)C(=CCC4[C@@]5(C)C[C@@H](O)[C@H](O)[C@@](C)(CO)C5CC[C@]43C)C2[C@]1(C)O` (stereo not given in full) was tested, and the Potency was “inactive”. `C[C@]1(O)CC[C@@H]2C(C(=O)O)=CO[C@@H](O[C@@H]3O[C@H](COC(=O)/C=C/c4ccc(O)c(O)c4)[C@@H](O)[C@H](O)[C@H]3O)[C@@H]21` was tested, and the Potency was “inactive”. `O=C(/C=C/c1ccc(O)cc1)OC[C@H]1O[C@@H](OC(=O)/C=C/c2ccccc2)[C@H](O)[C@@H](O)[C@@H]1O` was tested, and the Potency was “inactive”. `Cc1ccc(N2CCN(S(=O)(=O)N3CCCCC3)CC2)c(C)c1` was tested, and the Potency was “inactive”. In the case of `CC(O)C(C)n1ncn(-c2ccc(N3CCN(c4ccc(OCC5COC(Cn6cncn6)(c6ccc(Cl)cc6Cl)O5)cc4)CC3)cc2)c1=O` (stereo not given), the Potency is reported as “inactive”. In the case of `COc1ccc(OC2OC(CO[C@@H]3O[C@@H](C)[C@H](O)[C@@H](O)[C@H]3O)C(O)C(O)C2O)cc1OC` (stereo not given in full), the Potency is reported as “inactive”. With `Cc1ccn(-c2cc(Cl)ccc2[C@@H](Oc2cc(-c3ccc(C[C@H](N)C(=O)O)cc3)nc(N)n2)C(F)(F)F)n1` the Potency was “inactive”. In the case of `Cc1ccccc1NC(=O)Nc1ccc(CC(=O)N(C)[C@@H](CC(C)C)C(=O)NCC[C@H](NC(=O)[C@@H]2CCCN2S(=O)(=O)c2cc(Cl)cc(Cl)c2)C(=O)O)cc1`, the Potency is reported as “inactive”. With `COC(=O)C1C(O)CCC2CN3CCc4c([nH]c5ccccc45)C3CC21` (stereo not given) the Potency was “inactive”. For `CC(=O)OC1C(O)CC2(C)C(CCC3(C)C2CC=C2C4C5(CCC(CO[C@@H]6O[C@H](CO)[C@@H](O)[C@H](O)[C@H]6O)(OC5=O)C4(C)O)C(O)CC23C)C1(C)C` (stereo not given in full), the Potency was “inactive”. For `COC(=O)[C@]12C(=O)C(C)=C(O)[C@@]1(C)C(C)=CC1[C@@]34CC[C@@H](OC(C)=O)C(C)(C)C3[C@H](C[C@]12C)OC4=O` (stereo not given in full), the Potency was “inactive”. In the case of `CC(C)=CCC(O)/C(C)=C/CO[C@@H]1O[C@H](CO)[C@@H](O)[C@H](O)[C@H]1O` (stereo not given in full), the Potency is reported as “inactive”. `CC1CC(C(O)C(C)(C)O)OC2CC3(C)C4(C)CCC5C(C)(C)C(=O)CCC5(C)C4CCC3(O)C12O` (stereo not given) was tested, and the Potency was “inactive”. With `O=C1NC2CCCCN2C12CCN(CCCN1c3ccccc3CCc3ccc(Cl)cc31)CC2` (stereo not given) the Potency was “inactive”. For `C[C@@H]1O[C@@H](O[C@@H]2[C@@H](O[C@@H]3O[C@@H](C)[C@H](O[C@@H]4OC[C@H](O)[C@H](O[C@@H]5OC[C@@H](O)[C@H](O)[C@H]5O)[C@H]4O)[C@@H](O[C@@H]4OC[C@](O)(CO)[C@H]4O)[C@H]3O)[C@H](OC(=O)[C@]34CCC(C)(C)C[C@H]3C3=CCC5[C@@]6(C)C[C@H](O)[C@H](O[C@@H]7O[C@H](CO[C@@H]8OC[C@H](O)[C@H](O)[C@H]8O)[C@@H](O)[C@H](O)[C@H]7O)C(C)(C)C6CC[C@@]5(C)[C@]3(C)C[C@H]4O)OC[C@H]2O)[C@H](O)[C@H](O)[C@H]1O` (stereo not given in full), the activity change, negative = inhibition was 17% [at 11.2 µM]. `COc1ccc2c3c1O[C@H]1C[C@@H](O)C=C[C@@]31CCN(C)C2` was tested, and the Potency was “inactive”. With `C=C1CCC[C@]2(C)CC[C@@](O)(C(=C)C(=O)O)C[C@@H]12` the Potency was “inactive”. With `Cc1ccccc1N1CCN(S(=O)(=O)C[C@]23CC[C@H](C[C@@H]2NC(=O)[C@@H](N)CCS(C)(=O)=O)C3(C)C)CC1` the Potency was “inactive”. With `C=CC1(C)CC(O)C(C(=C)C(=O)OC)C(O)C1C(=C)CO` (stereo not given) the Potency was “inactive”. `CCOC(=O)C(CCc1ccccc1)NC(C)C(=O)N1C(=O)N(C)CC1C(=O)O` (stereo not given) was tested, and the Potency was “inactive”. For `O=C(/C=C/c1ccc(O)cc1)OC[C@H]1O[C@@H](O/C(=C\c2ccccc2)C(=O)O)[C@H](O)[C@@H](O)[C@@H]1O`, the Potency was “inactive”. `O=C(Nc1ccc(Cl)cc1F)c1ccccc1O` was tested, and the Potency was “inactive”. `O=C(CCc1ccccc1)N1CCC(O)(Cn2cnc3cc(Cl)ccc3c2=O)CC1` was tested, and the Potency was “inactive”. In the case of `COc1cc(/C=C/C(=O)OC2CC3CCC2(C)C3(C)C)ccc1O` (stereo not given), the Potency is reported as “inactive”. For `CC1(C)CCCC2(C)C3=C(C(=O)OC3O)C(O)CC12` (stereo not given), the Potency was “inactive”. With `CC(C)C[C@@H]1NC(=O)[C@@H]2C[C@@]34C[C@@H]5[C@@]6(C)CCCC(C)(C)C6CC[C@@]5(C)N(c5ccccc53)[C@H]4N2C1=O` (stereo not given in full) the Potency was “inactive”. For `C[C@H]1CC[C@H]2[C@@H](C=C[C@@](C)(O)[C@]2(C)C(=O)CCO)C1`, the Potency was “inactive”.
